Screening data as filed in PubChem.
tim23-1 inh – growth inhibitors of tim23-1 mutant yeast, primary screen, luminescence, uHTS; S. cerevisiae tim23-1 growth, BacTiter-Glo luminescence, 24 h; actives 1.3% (n = 330,000); inhibition, % at 20 µM; AID 463212, 2010;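 active = growth inhibition of the mutant yeast at or above 50%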;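 note: temperature-sensitive mutant grown at 25 °C; plate controls were DMSO-treated mutant yeast for no effect and medium wells lacking yeast for full effect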
TIM10 inh – growth inhibitors of isogenic TIM10 control yeast, primary screen, counter-screen for tim10-1 yeast inhibitor project, luminescence, uHTS. S. cerevisiae TIM10 strain growth, BacTiter-Glo luminescence, 24 h. inhibition, % at 10 µM. actives 1.4% (n = 330,000). AID 463195, 2010;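 active = inhibition of 40% or more at the single tested concentration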;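 note: wild-type TIM10 isogenic control strain grown at permissive 25 °C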
V-ATPase pH – regulators of yeast V-ATPase proton pumping, primary screen, pHLuorin cytosolic pH fluorescence; S. cerevisiae; response, % at 10 µM; actives 0.37% (n = 350,000); AID 504577, 2011; in the data active = response mostly above about 7.3%, no sharp cut-off; inactive = mostly below about 5.4%; note: actives read high
PfHsp90 set2 – growth inhibition of PfHsp90-expressing yeast, primary screen, antimalarial PfHsp90 inhibitor project, S. cerevisiae, BacTiter-Glo luminescence, single point, set 2 | BacTiter-Glo ATP, 48 h; yeast lacking PDR1 and PDR3 efflux regulators | AID 504621, 2011 | inhibition, % at 9.4 µM | actives 0.32% (n = 310,000);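 active = every replicate shows inhibition above about 80%, whatever the replicate mean, limit read from the data; inconclusive = mean inhibition reaches the set limit but some replicate falls short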;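 note: 0% = DMSO neutral controls and 100% = 20 µM radicicol positive controls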
tim10-1 inh – growth inhibitors of tim10-1 mutant yeast, primary screen, luminescence, uHTS; S. cerevisiae tim10-1 ts strain growth, BacTiter-Glo, 24 h; actives 2.2% (n = 330,000); inhibition, % at 20 µM;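 active = inhibition of at least 40%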;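 note: mutant grown at 25 °C; 0% = DMSO wells with yeast and 100% = wells holding no yeast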
SKKanGAS inh – S. pyogenes SKKanGAS growth inhibitors in kanamycin, primary screen, streptokinase expression inhibitor project, SKKanGAS strain, BacTiter-Glo luminescence. 6 h. inhibition, % at 7.5 µM. actives 1.3% (n = 300,000). AID 1662, 2009;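 active = mean replicate score, as percent of positive control median, at least 50; inconclusive = mean below 50 but one replicate at or above 50; inactive = mean and every replicate below 50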;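 note: strain carries kanamycin resistance gene driven by streptokinase promoter and grows in 40 µg/ml kanamycin; loss of luminescence reflects streptokinase promoter inhibition or plain growth inhibition; 0% = median of DMSO wells and 100% = positive control at its reference dose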
The depositor's hits bear a star; i = inactive; ? = inconclusive; nt = no result given. The list is not random: actives were taken first. Their share in the collection is about 4.6%.

SMILES | tim23-1 inh | TIM10 inh | V-ATPase pH | PfHsp90 set2 | tim10-1 inh | SKKanGAS inh
O=C(/C=C/c1ccccc1)CCN1CCOCC1 | nt | nt | 18.6 | 106.7* | nt | nt
COc1cc(C(=O)NS(=O)(=O)c2ccccc2C)ccc1Cc1cn(C)c2ccc(NC(=O)OC3CCCC3)cc12 | 24.2 | 22.3 | nt | nt | 30.6 | 67.6*
Cc1nc(C(=O)N2CCC(n3nccc3NC(=O)Nc3ccccc3Cl)CC2)cs1 | 7.6 | 5.0 | 2.0 | -11.5 | 4.1 | -12.6
CCOc1ccc(/C=C2/Sc3ccc(C(=O)N4CCOCC4)cc3N(C)C2=O)cc1OC | 8.9 | -2.1 | -4.5 | -6.0 | 17.3 | 68.1*
O=[N+]([O-])c1nn(-c2ccc3c(c2)OCCO3)n(O)c1=Nc1ccc(Cl)cc1 | 43.6 | 20.2 | 1.6 | 35.2 | 24.3 | 16.6
CCOc1cc(/C=N/Nc2ccccc2Cl)ccc1OCC(=O)O | nt | nt | -1.7 | 21.0 | nt | nt
O=C(N/N=C/c1sc2ccccc2c1O)c1cccc2ccccc12 | nt | nt | 0.7 | 104.2* | nt | 90.8*
N/C(=N\OC(=O)COc1ccc(Br)cc1Cl)c1ccccn1 | 26.8 | 14.4 | 22.3* | 3.6 | 22.6 | -1.5
O=C1C(=C(I)I)c2ccccc2-c2ccccc21 | nt | nt | 13.7 | 106.2* | nt | nt
CC1CCC(NC(=O)CN2C(=O)NC(C)(C)C2=O)CC1 (stereo not drawn) | 16.5 | -5.2 | 1.5 | nt | 3.8 | -3.6
COC(C[C@@H]1O[C@H]1[C@H](O)[C@@H](C)OCc1ccccc1)OC | -15.3 | -1.4 | nt | nt | -23.0 | -5.7
CCCCN(CC)S(=O)(=O)c1ccc(C(=O)Nc2nnc(-c3cccs3)o2)cc1 | -1.0 | -2.6 | nt | nt | 33.8 | 97.9*
N#C/C(=N\Nc1ccc(S(=O)(=O)N2CCOCC2)cc1)C(N)=S | 14.2 | 7.1 | -2.6 | -17.8 | -6.7 | 64.7*
Cn1c(C(=O)N2CCN(c3ccc([N+](=O)[O-])cc3)CC2)cc2c(=O)[nH]c3ccccc3c21 | nt | nt | 1.9 | 14.7 | nt | 74.9*
C[C@@]12CCC=C[C@H]1[C@H](c1ccc3ccccc3c1Br)N(Cc1ccccc1)C2=O | 47.5 | 19.5 | -3.2 | 8.5 | 31.9 | 74.6*
CC(=O)N/C(=C\c1ccccc1)C(=O)OCc1cccc(S(=O)(=O)N(C)C)c1 | nt | nt | -0.4 | -34.6 | nt | -3.6
CCOC(=O)c1ccc(N(C(=O)CNC(=O)c2ccco2)C(C(=O)NCC2CCCO2)c2ccc(OC)c(OC)c2)cc1 (stereo not drawn) | 8.6 | 8.4 | -0.2 | 12.9 | 1.4 | -4.9
COc1ccc(S(=O)(=O)N2CCOC2CNC(=O)C(=O)NCc2ccccc2Cl)cc1 (stereo not drawn) | 15.0 | 9.5 | -0.6 | -6.4 | 2.0 | 52.0*
CCCOc1ccc(N2C(=O)CC(N3CCC(C(=O)OCC)CC3)C2=O)cc1 (stereo not drawn) | 38.2 | 37.7 | 3.5 | 105.0* | 38.6 | 12.8
Cc1cc(NCCCN2CCOCC2)n2ncc(-c3ccc(Cl)cc3)c2n1 | 38.4 | -26.5 | 2.6 | nt | 0.9 | 17.8
CCC(=O)Nc1ccc2c(c1)C(=O)N(C)C2=O | 5.7 | 0.5 | 1.4 | 15.4 | 4.1 | -5.9
O=C(O)c1ccc(OCc2occc2C(=O)O)cc1 | 5.7 | -2.1 | 17.4* | 31.5 | 16.0 | -6.1
Cc1c(NC(=O)C(C)OC(=O)/C=C/c2ccc(OC(F)F)cc2)c(=O)n(-c2ccccc2)n1C (stereo not drawn) | 3.7 | 8.3 | 3.2 | -16.3 | -7.0 | -3.3
CCOC(=O)c1sc(NC(=O)Nc2ccc(Cl)cc2)cc1C | 4.2 | 6.6 | 3.1 | -3.7 | 12.4 | 81.0*
COc1ccc(/C=C2\Sc3ccc(C(=O)NC4CC4)cc3N(C)C2=O)cc1OC | 16.4 | 18.4 | -0.5 | 17.1 | 1.9 | 70.3*
SMILES | tim23-1 inh | TIM10 inh | V-ATPase pH | PfHsp90 set2 | tim10-1 inh | SKKanGAS inh
CC(C)Cc1nnc(NC(=O)CCC(=O)N2CCN(c3ccccc3)CC2)s1 | -1.3 | 6.1 | -3.5 | -6.1 | 2.3 | 102.9*
COc1ccc(C(=O)N/N=C/c2sc3ccccc3c2O)cc1 | nt | nt | -0.1 | 100.2* | nt | 32.8
COc1cc(SC)ccc1C(=O)Nc1cccc(S(=O)(=O)NC2=NCCCCC2)c1 | 18.6 | -3.4 | -4.3 | nt | 5.8 | -4.7
Cn1nccc1C(=O)N1CCOCC1 | 0.6 | 15.9 | 6.1 | 7.0 | -10.6 | -1.9
O=C(/C(=C/O)N=Nc1cccc(C(F)(F)F)c1)c1ccccc1 | 28.9 | 28.0 | 1.1 | 108.2* | 24.2 | -2.5
O=C(Nc1nnc(-c2ccccc2Cl)o1)c1nc2ccccc2s1 | 1.6 | -9.5 | -0.9 | 18.9 | -3.0 | 94.9*
CCC1=NN2C(=N)/C(=C\c3cccn3-c3ccc(C)cc3C)C(=O)N=C2S1 | 40.8 | 33.5 | 6.4 | 94.3* | 31.4 | 31.8
O=C1NC[C@@H](c2ccccc2)OC(=O)[C@@H](Cc2ccc(F)cc2)CC/C=C/C[C@@H]1CC(=O)N(CCO)Cc1ccccc1 | 4.8 | -2.3 | -0.2 | 8.9 | -5.7 | nt
Cc1[nH]n(-c2ncc(-c3ccccc3)s2)c(=O)c1C(c1ccc(Cl)cc1)C(C#N)C#N (stereo not drawn) | 47.5 | 31.3 | 7.7 | -29.1 | 34.1 | 60.7*
COc1ccc(/C=C2\Sc3ccc(C(=O)N4CCCC4)cc3N(C)C2=O)cc1OC | 16.0 | -1.6 | 0.6 | -50.1 | 19.7 | 99.8*
CC(C)(C)C(=O)Nc1ccc(NC(=O)c2ccco2)nc1 | 8.1 | 12.9 | 2.0 | 18.8 | 11.4 | 0.0
CCc1cccc2c(C(=O)CSc3nnc(C4CC4)o3)c[nH]c12 | 22.6 | 12.5 | -2.6 | 1.3 | 1.4 | nt
O=c1oc(Cc2ccccc2)nc2ccccc12 | 8.7 | 4.5 | -4.2 | -2.8 | 15.2 | 0.8
O=C(O)CSCC(=O)N(Cc1ccccc1)c1nc(-c2ccccc2)c(-c2ccccc2)s1 | 34.4 | 11.1 | -4.0 | -14.6 | 13.4 | 94.1*
COC(=O)c1c(NC(=O)Cc2cccs2)sc2c1CCCC2 | 33.2 | 2.3 | -2.3 | nt | 24.1 | 68.7*
CN(C)CCCN(C(=O)CCc1ccccc1)c1nc2ccc(F)cc2s1 | 4.2 | 16.6 | 1.4 | 15.5 | 28.4 | -9.0
O=C(Nc1nc2ccc(F)cc2s1)C1CCCO1 (stereo not drawn) | 16.1 | 2.1 | 1.2 | -22.7 | 17.6 | -1.7
Cc1ccc(N(CC(=O)NC2CCCCC2)S(=O)(=O)c2cccs2)cc1 | 11.1 | 16.5 | 2.9 | -8.6 | 29.7 | 27.9
Cc1noc(C)c1C(=O)NCCc1c(C)[nH]c2ccccc12 | 12.9 | -12.5 | -1.3 | -15.0 | -5.0 | 8.2
Cc1nc(-c2ccccn2)nc(N(C)c2ccccc2)c1Cl | 32.3 | 27.7 | -2.7 | -7.4 | 18.3 | 92.6*
Cc1ccc(NC2CCCN(C(=O)c3cc4ncccn4n3)C2)cc1C (stereo not drawn) | 6.5 | 7.4 | 2.7 | 4.2 | 7.5 | -5.6
